{"source": "the supplement of paper PMC10338343", "note": "± gives the standard deviation.", "data": [{"test_system": "MILI (PIWIL2) piRISC loaded with L1MC piRNA (26 nt)", "experiment": "pre-steady-state target cleavage rate (min^-1); guide: L1MC piRNA 5'p-UAACUAAAUACUAUGCAAGCUGUAGG; higher = faster piRNA-guided slicing of the target", "conditions": "auxiliary factor: 500 nM mouse GTSF1", "description": "(§1)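 Cleave-'n-Seq: a library of target RNAs (target site embedded in constant flanks, ACAGCATTCCGCGTTAGTGATATCCG... 5' flank; DNA-blocked outside the site) at 0.1 nM was incubated with 1 nM active mouse MILI or MIWI piRISC (synthetic 5'-monophosphorylated piRNA guide) with or without 500 nM mouse GTSF1 at 33 °C for 1 min to 16 h. Uncleaved targets were sequenced and normalised to non-target controls, and the pooled three trials were fitted to a burst-and-steady-state model to give the pre-steady-state cleavage rate (min^-1; k3 is constrained to at most 1e-4). Sequence is the target site only; target names encode pairing extent (gX:gY) and contiguous / 1-mismatch / 2-mismatch / bulge geometry. Fits with R² ≤ 0 are excluded.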", "values": [{"sequence": "UCCUGGUACUGCUUGGAUAGUAUUUAGUUA", "pre-steady-state target cleavage rate": "0.179 ± 0.029"}, {"sequence": "UCCUGGAUCAGCUUGACAUAGUAUUUAGUUA", "pre-steady-state target cleavage rate": "0.171 ± 0.019"}, {"sequence": "UCCUCCUGACAGCUUGCAUAGUAUUUAGUUA", "pre-steady-state target cleavage rate": "0.217 ± 0.018"}, {"sequence": "UCCUGGAUGUGCUAGCAUAGUAUUUAGAAA", "pre-steady-state target cleavage rate": "0.0422 ± 0.012"}, {"sequence": "UCCUCCUACAGGAUGCAUAGUAUUUAGUUA", "pre-steady-state target cleavage rate": "0.273 ± 0.013"}, {"sequence": "UCCUGGUACAGCUUGCAUAGUAAAUAGUUA", "pre-steady-state target cleavage rate": "0.238 ± 0.038"}, {"sequence": "UCCUCCUACAGCUAGGAUAGUAUUUAGUUA", "pre-steady-state target cleavage rate": "0.276 ± 0.015"}, {"sequence": "UCCUGGUAUAGCUUGCAUAGUAUUUAGUUA", "pre-steady-state target cleavage rate": "0.252 ± 0.022"}, {"sequence": "UCCUCCUACAGCUUGCAUAGAUUUUAGUUA", "pre-steady-state target cleavage rate": "0.0522 ± 0.012"}, {"sequence": "UCCUGGUACAGCUUGCAUAGUAUUUUGUAA", "pre-steady-state target cleavage rate": "0.03 ± 0.0099"}, {"sequence": "UCCUGGUACACCUUGCAUAGUAUUUAGUUA", "pre-steady-state target cleavage rate": "0.147 ± 0.026"}, {"sequence": "UCCUGGAUCAGACUUGCAUAGUAUUUAGUUA", "pre-steady-state target cleavage rate": "0.254 ± 0.015"}, {"sequence": "UCCUGGAUCAGCUUGCAUAGUGUUUAGUUA", "pre-steady-state target cleavage rate": "0.2 ± 0.018"}, {"sequence": "UCCUGGAUGUCGAUGCAUAGUAUUUAGUGUA", "pre-steady-state target cleavage rate": "0.149 ± 0.045"}, {"sequence": "UCCUGGUAAGCUUGCAUAGUAUUUAGUUA", "pre-steady-state target cleavage rate": "0.273 ± 0.017"}, {"sequence": "UCCUGGAUGAGCCUGCAUAGUAUUUAGUUA", "pre-steady-state target cleavage rate": "0.157 ± 0.019"}, {"sequence": "UCCUCGUUCAGCUUGCAUAGUAUUUAGUUA", "pre-steady-state target cleavage rate": "0.262 ± 0.015"}, {"sequence": "UCCUCCUACAGCUUGUCAUAGUAUUUAGUUA", "pre-steady-state target cleavage rate": "0.258 ± 0.015"}, {"sequence": "UCCUGGAUGUCCUUGCAAUGUAUUUAGUAA", "pre-steady-state target cleavage rate": "0.0086 ± 0.0045"}, {"sequence": "UCCUGGAUCAGCUUGCAUAGUAUAUAGUUA", "pre-steady-state target cleavage rate": "0.268 ± 0.017"}, {"sequence": "UCCUGCUACAGCUUGCAUAGAAUUUAGAUA", "pre-steady-state target cleavage rate": "0.0657 ± 0.021"}, {"sequence": "UCCUGGAUGUCGACGCAUAGUAUUUAGUUA", "pre-steady-state target cleavage rate": "0.0214 ± 0.0042"}, {"sequence": "UCCUGGAACACCUUGCAUAGUUUUUAGUUA", "pre-steady-state target cleavage rate": "0.0237 ± 0.0067"}]}, {"test_system": "MILI (PIWIL2) piRISC loaded with L1MC piRNA (26 nt)", "experiment": "pre-steady-state target cleavage rate (min^-1); guide: L1MC piRNA 5'p-UAACUAAAUACUAUGCAAGCUGUAGG; MIWI and MILI are mouse PIWI proteins and EfPiwi is from a freshwater sponge; tags in brackets are library labels; higher = faster piRNA-guided slicing of the target", "conditions": "auxiliary factor: none (no GTSF1)", "description": "as §1", "values": [{"sequence": "UCCUGGUACUGCUUGGAUAGUAUUUAGUUA", "pre-steady-state target cleavage rate": "0.00767 ± 0.0042"}, {"sequence": "UCCUGGAUCAGCUUGACAUAGUAUUUAGUUA", "pre-steady-state target cleavage rate": "0.00343 ± 0.0024"}, {"sequence": "UCCUCCUGACAGCUUGCAUAGUAUUUAGUUA", "pre-steady-state target cleavage rate": "0.00896 ± 0.0026"}, {"sequence": "UCCUCCUACAGGAUGCAUAGUAUUUAGUUA", "pre-steady-state target cleavage rate": "0.00736 ± 0.0024"}, {"sequence": "UCCUCCUACAGCUAGGAUAGUAUUUAGUUA", "pre-steady-state target cleavage rate": "0.00685 ± 0.0019"}, {"sequence": "UCCUGGUAUAGCUUGCAUAGUAUUUAGUUA", "pre-steady-state target cleavage rate": "0.011 ± 0.0024"}, {"sequence": "UCCUCCUACAGCUUGCAUAGAUUUUAGUUA", "pre-steady-state target cleavage rate": "0.00358 ± 0.002"}, {"sequence": "UCCUGGUACACCUUGCAUAGUAUUUAGUUA", "pre-steady-state target cleavage rate": "0.00607 ± 0.0034"}, {"sequence": "UCCUGGAUCAGACUUGCAUAGUAUUUAGUUA", "pre-steady-state target cleavage rate": "0.00843 ± 0.0023"}, {"sequence": "UCCUGGAUCAGCUUGCAUAGUGUUUAGUUA", "pre-steady-state target cleavage rate": "0.00361 ± 0.003"}, {"sequence": "UCCUGGUAAGCUUGCAUAGUAUUUAGUUA", "pre-steady-state target cleavage rate": "0.0137 ± 0.0032"}, {"sequence": "UCCUGGAUGAGCCUGCAUAGUAUUUAGUUA", "pre-steady-state target cleavage rate": "0.00748 ± 0.0033"}, {"sequence": "UCCUCGUUCAGCUUGCAUAGUAUUUAGUUA", "pre-steady-state target cleavage rate": "0.00616 ± 0.0018"}, {"sequence": "UCCUCCUACAGCUUGUCAUAGUAUUUAGUUA", "pre-steady-state target cleavage rate": "0.00407 ± 0.0019"}, {"sequence": "UCCUGGAUCAGCUUGCAUAGUAUAUAGUUA", "pre-steady-state target cleavage rate": "0.00895 ± 0.0025"}, {"sequence": "UCCUGGAUGUCGACGCAUAGUAUUUAGUUA", "pre-steady-state target cleavage rate": "0.00381 ± 0.0021"}]}]}
